Laboratory results from PubChem BioAssay AID651593 (National Center for Advancing Translational Sciences (NCATS), 2012).
Out of some 1,100 compounds screened, about 860 (78%) were called active. Inconclusive results (about 19%) are left out. The call rests on the fitted dose curve; in most records, active means well fitted activation curve with a large enough effect; inconclusive means small, poorly fitted or top-dose-only effect; inactive means flat fitted curve, though single readings scatter. So high a share suggests a set chosen from earlier hits. The list shows a part of the results.

assay: qHTS of Nrf2 Activators: Hit Validation in Primary Assay; conditions: Nrf2/ARE reporter cell assay; Potency: activation; series mostly up to 46.1 µM; further: nearly all actives have a fitted effect of over 70% in size
Outline: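 AREc32 cells stably carrying an ARE-driven firefly luciferase, plated overnight, then exposed 24 h at 37 °C to compounds at several concentrations. ARE activation read as luminescence with Steady-Glo after 30 min at room temperature.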
Potency means the concentration at half of the fitted maximal effect.

Potency, active:
CCCC(=O)Nc1sc(C)c(C)c1C#N 14.6 µM
COc1ccc(O)c(-c2cc(-c3ccccc3Cl)[nH]n2)c1 2.91 µM
Brc1cc(Br)c2nc(-c3cccs3)ccc2c1 4.11 µM
O=C(Cn1ncc(Cl)c(Cl)c1=O)NC1CCS(=O)(=O)C1 (centres undefined) 6.51 µM
COc1ccc(-c2cc3ccccc3c(=O)o2)cc1 4.61 µM
COc1ccccc1C(=O)COC(=O)c1cccs1 6.51 µM
O=C(Nc1cccc(F)c1)c1cc(-c2ccco2)nc2ccccc12 2.06 µM
COc1cc(Cl)cc(/C=C/c2ccc3cccc(O)c3n2)c1OC 2.31 µM
S=C(NNc1ccc2ccccc2c1)NC1CCCCC1 13 µM
CN1c2ccsc2/C(=N/Nc2ccccc2)CS1(=O)=O 2.31 µM
O=C(/C=C/Nc1ccc(F)cc1)c1cccs1 6.51 µM
c1ccc2c(c1)nnn2-c1ncnc2sccc12 13 µM
O=C(Nc1ccc2nsnc2c1)c1cccs1 6.51 µM
O=[N+]([O-])c1cccc(-c2nnc(-c3ccccc3)o2)c1 7.31 µM
O=C(Nc1cccc([N+](=O)[O-])c1)c1[nH]ncc1Cl 5.8 µM
Nc1nc(-c2ccccc2)cc(-c2ccccc2O)n1 4.11 µM
COc1cc2c(cc1NC(=O)c1ccccc1F)CCCC2 6.51 µM
Oc1ccc(CNc2ccccc2O)cc1 16.4 µM
Nc1c(C(=O)Nc2ccccc2Br)sc2nc(-c3cccs3)ccc12 14.6 µM
O=C(/C=C/c1ccccc1[N+](=O)[O-])N1CCc2ccccc2C1 20.6 µM
N#Cc1nc(-c2ccco2)oc1N1CCCC1 2.31 µM
Cc1cc(NC(=O)CC(C)(C)C)nc2c1c(=O)oc1ccccc12 3.66 µM
Cc1ccccc1/C=C1\C(=O)Nc2ccc(F)cc21 5.17 µM
S=c1[nH]nc(-c2ccco2)n1/N=C/c1cccc(Cl)c1Cl 10.3 µM
NC(=O)c1oc2ccccc2c1NC(=O)c1ccco1 2.31 µM
O=C(Nc1ncc2c(n1)-c1ccccc1CC2)c1cccs1 2.31 µM
Cc1ccc(C)c(NC(=O)COC(=O)c2cc(=O)c3ccccc3o2)c1 20.6 µM
FC(F)(F)c1cc(-c2cccs2)nc(-n2cc(Br)cn2)n1 1.3 µM
O=C1C(=Cc2ccccc2Cl)CCc2ccccc21 20.6 µM
